Screens (PubChem BioAssay)
KB-3-1 tox: qHTS assay for MDR1-selective chemotherapeutics: Primary screen using the parental adenocarcinoma cell KB-3-1. KB-3-1 viability, CellTiter-Glo ATP luminescence, 72 h. Potency, µM (titrated, usually from 46.1 µM), hits mostly cytotoxic. 400,000 tested, 1.4% active. AID 1347075, 2019; also: nearly all actives have a fitted effect of over 60% in size
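Screening of KB-3-1 cells (DMEM, 10% FBS, phenol-red free) ran from lowest to highest compound concentration; after 72 h at 37 °C viability was read luminescently and curves fitted.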
KB-V1 cytotox: qHTS assay for MDR1-selective chemotherapeutics: Primary screen using the drug-selected MDR subline cells KB-V1; KB-V1 MDR cells viability, CellTiter-Glo, 72 h; Potency, µM (top dose mostly 46.1 µM), usual class: cytotoxic; 400,000 tested, 3.4% active; AID 1347076, 2019; also: nearly all actives have a fitted effect of over 60% in size
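In this primary screen, KB-V1 cells overexpressing P-gp are incubated with library compounds (lowest to highest concentration) for 72 h at 37 degrees C before a luminescent ATP viability read.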
SW480 rerep: A quantitative high throughput screen for small molecules that induce DNA re-replication in SW480 colon adenocarcinoma cells. 340,000 tested, 1.8% active. Potency, µM (titrated, usually from 46.1 µM), most hits filed as activators. AID 624297, 2012. SW480 DNA re-replication, Hoechst DNA content imaging, 48 h; also: nearly all actives have a fitted effect of over 55% in size
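Treated cells incubate 48 hr (37 C, 5% CO2), are stained 40 min with Hoechst, and nuclear fluorescence is enumerated; a rise in nuclei with high DNA signal marks re-replication.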
Gal4-VP16 FLuc: VP16 counterscreen qHTS for inhibitors of ROR gamma transcriptional activity; 310,000 tested, 3.5% active; Potency, µM (top dose mostly 53.6 µM), hits mostly inhibitors; Drosophila S2 Gal4-VP16 UAS-luciferase, luminescence, 20 h; AID 2546, 2010;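 also: Gal4-VP16 expression switched on by copper sulfate through the metallothionein promoter; nearly all actives have a fitted effect of over 50% in size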
MCF10A rerep: A quantitative high throughput screen for small molecules that induce DNA re-replication in MCF 10a normal breast cells; MCF 10A DNA re-replication, Hoechst nuclear intensity, 48 h; Potency, µM (titrated, usually from 46.1 µM), most hits filed as activators; 350,000 tested, 2.9% active; also: nearly all actives have a fitted effect of over 50% in size
RORg inh: qHTS for inhibitors of ROR gamma transcriptional activity. Nuclear receptor ROR-gamma (Mus musculus), P51450. Drosophila S2 Gal4-RORgamma UAS-luciferase reporter, 20 h. Potency, µM (highest dose often 53.6 µM), most hits filed as inhibitors. 310,000 tested, 5.4% active. AID 2551, 2010; also: nearly all actives have a fitted effect of over 60% in size
Target sequence (P51450 whole entry, looked up, the tested form may be a part): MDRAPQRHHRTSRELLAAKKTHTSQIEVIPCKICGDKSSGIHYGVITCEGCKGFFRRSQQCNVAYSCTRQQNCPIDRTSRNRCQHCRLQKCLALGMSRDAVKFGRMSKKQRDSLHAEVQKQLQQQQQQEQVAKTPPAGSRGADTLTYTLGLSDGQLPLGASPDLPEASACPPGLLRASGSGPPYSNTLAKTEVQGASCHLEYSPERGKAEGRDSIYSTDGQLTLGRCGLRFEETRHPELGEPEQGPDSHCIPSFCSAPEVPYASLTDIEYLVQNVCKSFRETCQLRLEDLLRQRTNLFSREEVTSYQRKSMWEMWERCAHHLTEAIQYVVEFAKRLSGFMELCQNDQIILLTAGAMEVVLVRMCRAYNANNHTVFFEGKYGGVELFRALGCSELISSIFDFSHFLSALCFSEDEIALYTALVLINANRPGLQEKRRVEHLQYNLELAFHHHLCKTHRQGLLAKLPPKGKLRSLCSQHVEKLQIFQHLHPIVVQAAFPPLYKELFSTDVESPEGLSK
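Drosophila S2 cells stably expressing Gal4-DBD/mouse RORγ fusion under metallothionein promoter plus UAS-luciferase; compound 1 h, then 700 uM CuSO4 induction for 20 h at ambient temperature; inhibition read as reduced luminescence.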
Each line names hits and unclear results; the compound was inactive in the other large screens. This is a sample that favours compounds with a hit; in the whole collection about 10% have one here. Calls follow the shape of the dose curve; as a rule, active = well fitted curve in the direction sought with a large enough effect; inconclusive = small, poorly fitted or top-dose-only effect, or another doubt; inactive = no such curve, though single readings can be large; an effect the other way counts as inactive or inconclusive.

Cc1cc(C)nc(SCC(=O)Nc2sc3c(c2C#N)CCC(C)C3)n1 (centres undefined)	KB-V1 cytotox inconclusive (no result: Gal4-VP16 FLuc, RORg inh)
COc1cc(C(=O)N2CCN(c3cc(Cl)ccc3Cl)CC2)cc(OC)c1OC	KB-3-1 tox 0.33µM, KB-V1 cytotox inconclusive, SW480 rerep 1.2µM, MCF10A rerep inconclusive
COc1cccc(/C=N/NC(=O)C(=O)NCc2ccco2)c1OC	none
COc1cc2c(-c3ccc(C)cc3)nc3c(c(C)nn3-c3ccccc3)c2cc1OC	KB-V1 cytotox inconclusive (no result: SW480 rerep, Gal4-VP16 FLuc, MCF10A rerep, RORg inh)
COC(=O)c1cn(NC(=O)Cc2ccc(Cl)cc2)c(=O)c2ccccc12	KB-V1 cytotox 21µM, MCF10A rerep inconclusive
CCc1nc2ccccc2c(C(=O)OCC(=O)Nc2ccc(S(=O)(=O)N3CCOCC3)cc2)c1C	Gal4-VP16 FLuc inconclusive
CCCc1ccc(S(=O)(=O)N2CCN(C(C)C(=O)NCc3ccc(OC)cc3)CC2)cc1 (centres undefined)	KB-V1 cytotox inconclusive (no result: Gal4-VP16 FLuc, RORg inh)
O=C(NCCc1cccc(Cl)c1)c1ccc(OC2CCN(Cc3ccccn3)CC2)cc1	RORg inh 17.8µM
CCOC(=O)c1ccc(NC(=O)CSc2nccn2-c2ccc(OCC)cc2)cc1	none (no result: SW480 rerep, Gal4-VP16 FLuc, MCF10A rerep, RORg inh)
CC(C)Cn1c(/C=C/c2ccccc2)nc2ccccc21	Gal4-VP16 FLuc 11µM, RORg inh 11µM
Cc1cc(C)cc(N(CC(=O)N2CCC(C)CC2)S(=O)(=O)c2ccccc2)c1	KB-V1 cytotox 16µM, SW480 rerep inconclusive
COc1cc([N+](=O)[O-])cc(/C=N/NC(=O)Cn2cncn2)c1O	KB-3-1 tox inconclusive, KB-V1 cytotox inconclusive, MCF10A rerep 16µM, RORg inh inconclusive
Cc1nn(C)c(C)c1S(=O)(=O)N1CCCC(C(=O)N2CCN(c3ccc(Cl)cc3)CC2)C1 (centres undefined)	KB-3-1 tox 18µM
O=C(Nc1cccnc1Cl)c1ccc(S(=O)(=O)N2CCCCCC2)cc1	KB-V1 cytotox 9.2µM
C=C(C)Cn1c2ccc(NC(=O)NCc3ccc(F)cc3)cc2c(=O)n1C	none (no result: SW480 rerep, Gal4-VP16 FLuc, MCF10A rerep, RORg inh)
CCCCc1nc2ccccc2c(=O)n1NC(=O)c1c(O)c2ccccc2n(C)c1=O	KB-3-1 tox 13µM, KB-V1 cytotox inconclusive, SW480 rerep inconclusive
CC(CCc1ccccc1)NC(=O)C(=O)c1c[nH]c2ccccc12 (centres undefined)	MCF10A rerep 10.3µM
CN(C)c1cccc(-c2cnc(N3CCC(c4ncc[nH]4)CC3)s2)c1	none (no result: SW480 rerep, Gal4-VP16 FLuc, MCF10A rerep, RORg inh)
O=S(=O)(NNC(=S)Nc1ccc(S(=O)(=O)Nc2ncccn2)cc1)c1ccc(Br)cc1	none
CC1(c2ccccc2Br)NC(=O)N(CC(=O)NC2CCCCC2)C1=O (centres undefined)	none (no result: Gal4-VP16 FLuc, RORg inh)
CCc1ccc(NC(=O)c2sc3nc(C)cc(C)c3c2NC(=O)c2ccccc2OC)cc1	none (no result: SW480 rerep, Gal4-VP16 FLuc, MCF10A rerep, RORg inh)
COc1ccc2cc3cc(C(=O)NCc4cccs4)oc3nc2c1	KB-3-1 tox 4.61µM, KB-V1 cytotox inconclusive, MCF10A rerep inconclusive
Cc1oc(-c2nc3ccccc3n2C)cc1C(=O)c1ccccc1	KB-V1 cytotox inconclusive, SW480 rerep inconclusive, Gal4-VP16 FLuc inconclusive, MCF10A rerep inconclusive, RORg inh 11µM
Cc1ccc(C)c(N2CCN(C(=O)c3ccc4nsnc4c3)CC2)c1	KB-3-1 tox 12µM, KB-V1 cytotox 8.2µM, SW480 rerep 21µM, MCF10A rerep inconclusive
COc1ccc(Nc2nc(C)nc3c2nnn3Cc2ccccc2)cc1OC	KB-V1 cytotox inconclusive
COc1ccc(CNC(=O)C(=O)NCC2CCCO2)cc1 (centres undefined)	KB-3-1 tox 18µM, MCF10A rerep inconclusive
COc1cc(/C=C/C(=O)OCC(=O)NCc2ccco2)ccc1O	KB-3-1 tox 23µM, KB-V1 cytotox inconclusive, MCF10A rerep inconclusive (no result: Gal4-VP16 FLuc, RORg inh)
COc1cc(/C=N/n2c(COc3ccccc3)n[nH]c2=S)cc(OC)c1OC(C)=O	none
CC(=O)c1ccc(C2C=CC(Oc3ccc(F)cc3C)C(CO)O2)cc1 (centres undefined)	none (no result: KB-3-1 tox, KB-V1 cytotox, SW480 rerep, MCF10A rerep)
C#CCNC(=O)C1=C[C@H](c2csc3ccccc23)C[C@H](OCc2ccc(CO)cc2)O1	SW480 rerep inconclusive, MCF10A rerep 2.1µM
Cc1ccc(-c2nc(CCN3C(=O)c4ccccc4C3=O)cs2)cc1	KB-V1 cytotox 13µM, MCF10A rerep inconclusive
CS(=O)(=O)N1N=C(c2ccccc2)CC1c1ccc2nccnc2c1 (centres undefined)	KB-V1 cytotox 20.6µM, MCF10A rerep inconclusive
O=C(CSc1nnnn1-c1ccc2c(c1)OCCO2)Nc1nc2c(s1)CCCC2	KB-V1 cytotox 16.4µM, RORg inh inconclusive
NNc1nc(-c2ccccc2Cl)nc2ccccc12	none
Cc1ccc(NC(=S)NCc2cccs2)cc1	Gal4-VP16 FLuc inconclusive, RORg inh 11.2µM
CC1CCN(C(=O)c2cc3c(ccc4ccccc43)o2)CC1	Gal4-VP16 FLuc 10µM, RORg inh 4.5µM
